Measured values as given in paper PMC5540273 (PLoS ONE, 2017).
Values joined by “and” are separate entries in the source; they are usually repeats but may differ in a detail not shown here. Equal values may be shown once. Read-outs that look alike come from different tables or passages of the source.

Legend:
SgK110 = details: concentration: 1 μM, replicates: in singlicate; n = 1
TAK1 = test system: T1, TAK1; details: concentration: 1 μM, replicates: in singlicate, n = 1
T1 construct: gene MAP3K7

TAOK1 = details: concentration: 1 μM, replicates: in singlicate; n = 1
TAOK2 = details: concentration: 1 μM, replicates: in singlicate, n = 1
TAOK3 = details: concentration: 1 μM, replicates: in singlicate, n = 1
TBK1 = details: concentration: 1 μM, replicates: in singlicate, n = 1
TEC = details: concentration: 1 μM, replicates: in singlicate; n = 1
TESK1 = details: concentration: 1 μM, replicates: in singlicate, n = 1
TGFBR1 = details: concentration: 1 μM, replicates: in singlicate, n = 1
TGFBR2 = details: concentration: 1 μM, replicates: in singlicate; n = 1
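Note: KINOMEscan kinase panel screen.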

Row | SMILES | %Inh (SgK110) | %Inh (TAK1) | %Inh (TAOK1) | %Inh (TAOK2) | %Inh (TAOK3) | %Inh (TBK1) | %Inh (TEC) | %Inh (TESK1) | %Inh (TGFBR1) | %Inh (TGFBR2) | %Inh (TAK1; 1 µM) | %Inh (TAOK2; 1 µM) | %Inh (TAOK3; 1 µM) | %Inh (TBK1; 1 µM) | %Inh (TESK1; 1 µM) | %Inh (TGFBR1; 1 µM)
1 | O=C(Nc1ccccc1F)NC1CCN(c2ccnc(Nc3ccc(F)cc3)n2)C1 (centres unmarked) [GSK1379722] | 0% | 0% | 0% | 0% | 0% | 0% | 6% | 16% | 25% | 0% | – | – | – | – | – | –
2 | Cl.Cn1ccc(-c2cccc(Nc3ccnc4cc(-c5nccs5)ccc34)c2)n1 [GW525701] | 19% | 0% | 0% | 0% | 0% | 17% | 17% | 34% | 12% | 0% | – | – | – | – | – | –
3 | NC(=O)c1sc(-n2cnc3ccccc32)cc1OCc1ccccc1F [GSK1024306] | 0% | 0% | 0% | 0% | 0% | 0% | 22% | 24% | 5% | 0% | – | – | – | – | – | –
4 | Cl.c1ccc(Cn2ccc3cc(Nc4ncnc5ccccc45)ccc32)cc1 [GW275568] | 0% | 6% | 0% | 23% | 0% | 39% | 4% | 9% | 29% | 0% | – | – | – | – | – | –
5 | Fc1cccc(COc2ccc(Nc3ncnc4sc(-c5ccc[nH]5)cc34)cc2Cl)c1 [GW707818] | 0% | 0% | 10% | 8% | 14% | 2% | 0% | 5% | 37% | 3% | – | – | – | – | – | –
6 | Cl.Fc1ccccc1COc1ccc(Nc2ncnc3ccc(-c4nnc(C(F)(F)F)o4)cc23)cc1Cl [GW424170] | 0% | 0% | 0% | 0% | 0% | 7% | 5% | 29% | 0% | 0% | – | – | – | – | – | –
7 | COc1ccc(-c2nc3n(c2-c2ccncc2)CCC3)cc1 [SKF-104493] | 0% | – | 0% | – | – | – | 0% | – | – | 0% | 0% and 31% | 26% and 10% | 5% and 0% | 13% and 17% | 1% and 24% | 37% and 31%
8 | CSc1nn2c(=O)cc(N3CCOCC3)nc2n1Cc1cccc(Cl)c1Cl [GSK2347225] | 0% | 0% | 2% | 0% | 3% | 10% | 18% | 7% | 0% | 0% | – | – | – | – | – | –
9 | CNc1nccc(-c2c(-c3ccc(F)cc3)ncn2CCCN2CCOCC2)n1 [SB-222516] | 7% | 0% | 0% | 0% | 0% | 5% | 33% | 10% | 0% | 16% | – | – | – | – | – | –
10 | Fc1ccc(-c2ncn(CCCNCc3ccccc3)c2-c2ccncc2)cc1 | 12% | 29% | 5% | 0% | 0% | 25% | 8% | 6% | 0% | 10% | – | – | – | – | – | –
11 | Fc1cccc(COc2ccc(Nc3ncnc4nn5ccccc5c34)cc2Cl)c1 [GW689066] | 0% | 0% | 0% | 0% | 0% | 0% | 0% | 14% | 0% | 0% | – | – | – | – | – | –
12 | Cc1cccc(-c2nc(Nc3ccc4[nH]nnc4c3)c3ccccc3n2)n1 [GW867587] | 19% | 0% | 0% | 0% | 0% | 14% | 0% | 0% | 32% | 0% | – | – | – | – | – | –
13 | CCC(CC)(CC)n1cnc2c(N)ncnc21 [SKF-97620] | 8% | 6% | 48% | 2% | 22% | 15% | 35% | 0% | 52% | 0% | – | – | – | – | – | –
14 | Cl.O=S(=O)(c1cccc(F)c1)c1ccc(Nc2ncnc3cc(Br)sc23)cc1Cl [GSK306886] | 0% | 0% | 0% | 0% | 0% | 9% | 0% | 0% | 7% | 0% | – | – | – | – | – | –
15 | O=C(NCCCN1CCCC1=O)c1cnc(NCc2cc(Cl)ccc2Cl)nc1NC1CCNCC1 | 5% | 27% | 0% | 0% | 0% | 12% | 0% | 2% | 0% | 6% | – | – | – | – | – | –
16 | CNc1nccc(-c2c(-c3ccc(F)cc3)ncn2C2CCN(C)CC2)n1 [SB-222903] | 36% | 0% | 0% | 7% | 0% | 1% | 10% | 3% | 24% | 0% | – | – | – | – | – | –
17 | Nc1n[nH]c2nnc(-c3ccccc3)cc12 [SB-517389] | 0% | 0% | 0% | 0% | 3% | 6% | 11% | 27% | 0% | 0% | – | – | – | – | – | –
